Experimental data from PubChem BioAssay (NCI).
This is part of a sample that, as a whole, favours compounds with a hit. Of some 79,000 tested, about 15% had one in any assay. No stated cut-off is given here; in the data, active means growth inhibition above about 70%; inactive means the rest.

What was measured:
[1] = NCI Yeast Anticancer Drug Screen. Data for the rad50 strain (AID 155);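 further: 0% = growth of vehicle-only cultures of the same strain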; details: S. cerevisiae rad50 strain growth inhibition; at 50.0 µM; stronger effect = higher value
In short: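 Compounds were tested on a yeast strain with an engineered DNA damage repair alteration; the reported value is growth inhibition normalised to vehicle treatment.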

[2] = NCI Yeast Anticancer Drug Screen. Data for the mec2-1 strain (AID 157); details: S. cerevisiae mec2-1 strain, at 50.0 µM, stronger effect = higher value
In short: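 Cells of the genetically defined mec2-1 yeast strain are incubated with test compound. Inhibition of growth is calculated against vehicle-treated controls.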

[3] = NCI Yeast Anticancer Drug Screen. Data for the sgs1 mgt1 strain (AID 161);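 further: 0% = growth of cultures given vehicle only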; details: S. cerevisiae sgs1 mgt1 strain, at 50.0 µM, stronger effect = higher value
In short: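 Mutant yeast exposed to compound; growth scored against vehicle-only wells.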

[4] = NCI Yeast Anticancer Drug Screen. Data for the cln2 rad14 strain (AID 165);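 further: 0% = growth equal to vehicle treated cultures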; details: S. cerevisiae cln2 rad14 strain, at 50.0 µM, stronger effect = higher value
In short: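 The screen exposed genetically defined yeast (cln2 rad14) to test compounds and scored growth inhibition relative to vehicle-treated controls.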

[5] = NCI Yeast Anticancer Drug Screen. Data for the bub3 strain (AID 167); details: S. cerevisiae bub3 mutant strain, at 50.0 µM, stronger effect = higher value
In short: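 Growth of a checkpoint-deficient yeast mutant is measured after compound exposure. Values represent inhibition relative to vehicle.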

[6] = NCI Yeast Anticancer Drug Screen. Data for the mlh1 rad18 strain (AID 175); details: S. cerevisiae mlh1 rad18 strain growth inhibition; at 50.0 µM; stronger effect = higher value
In short: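 Compound-treated yeast growth, normalised to vehicle controls. Strain bears defined DNA repair mutations.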

Measured: growth inhibition

O=S(=O)(OCC(F)(F)F)c1ccccc1
inactive: [1] 16.4% | [2] 8.25% | [3] 14.7% | [4] -2.8% | [5] -8.8% | [6] -10.4%

COc1cccc(C2N(Cc3ccccc3OC)CCCN2Cc2ccccc2OC)c1
inactive: [1] 8.15% | [2] 11.8% | [3] 29.5% | [4] 21.8% | [5] -5.8% | [6] 8%

N#C/C1=C(\N)CCSSSC1
inactive: [1] 30.8% | [2] 25.9% | [3] 17.4% | [4] 21.3% | [5] 9.5% | [6] -0.2%

COc1cc(-c2cccs2)sc1-c1cccs1
inactive: [1] 10.4% | [2] -7.15% | [3] 31.4% | [4] 8.95% | [5] 19.6% | [6] 13.2%

Cc1nnc2n(c1=O)CCN2C
inactive: [1] -1.65% | [2] 0.1% | [3] 12.3% | [4] -4.4% | [5] 7.8% | [6] 26.2%

CCOC(=O)c1cnc2c(ccc3ncccc32)c1Cl
inactive: [1] -13.9% | [2] -7.45% | [3] 15.8% | [4] 25.2% | [5] 7% | [6] 27.1%

CCCCN(CCCC)c1ccc(N=C(C#N)c2ccc(N(CCCC)CCCC)cc2)cc1
inactive: [1] -21.4% | [2] -14.2% | [3] 14% | [4] -38.8% | [5] -3% | [6] 19.5%

Oc1ccc2ccccc2c1C=Nc1ccc(SSc2ccc(N=Cc3c(O)ccc4ccccc34)cc2)cc1
inactive: [1] -6.6% | [2] -10.1% | [3] -19.6% | [4] -59.5% | [5] 0.9% | [6] -3.1%

S=C(SNC1CCCCC1)SNC1CCCCC1
inactive: [1] -65.5% | [2] -14.2% | [3] 4.25% | [4] -13.4% | [5] 9.35% | [6] 6.25%

CC(=O)Nc1c(Nc2ccc3c(=O)[nH]ccc3c2C)cc[nH]c1=O
inactive: [1] 22.1% | [2] 13.7% | [3] 17.1% | [4] 14.5% | [5] 10.4% | [6] 27.5%

CN(NC1=NCCO1)c1ccc2ccccc2c1
inactive: [1] -46.3% | [2] -22.4% | [3] -15.8% | [4] -23.5% | [5] -21.4% | [6] -46.1%

COc1ccc(N=NC(=S)NNc2ccc(OC)cc2Oc2ccccc2)c(Oc2ccccc2)c1
inactive: [1] 12.5% | [2] -0.4% | [3] 29.4% | [4] 11.8% | [5] -4.6% | [6] 3.35%

CCN(CC)c1ncnc2c1nc(C)n2Nc1ccccc1
inactive: [1] 13.7% | [2] -3.1% | [3] 1.3% | [4] 7.4% | [5] 0.5% | [6] -10.7%

Cc1cc2c(=O)cc(-c3ccc(C(=O)O)cc3)oc2c(C(N)=O)c1C
inactive: [1] 4.15% | [2] 14.9% | [3] 23.6% | [4] 23.4% | [5] 11.2% | [6] 12.9%

CC1(C)CC(Nc2ccccc2)=CC(=Nc2ccccc2)S1
inactive: [1] -13.1% | [2] -11.2% | [3] -3.55% | [4] -25.2% | [5] -32.5% | [6] -14.2%

COc1cc(CNC(=S)CCCCCCCCCCC(C)C)ccc1O
inactive: [1] -20.1% | [2] -23.6% | [3] -4.5% | [4] -26.4% | [5] 15.2% | [6] -21.4%

Cc1cccc(NC(=O)/C=C/c2ccccc2)n1
inactive: [1] 6.15% | [2] -26.5% | [3] -4.3% | [4] -81.3% | [5] 9.15% | [6] -22.4%

COC(=O)C1CC2CC1C1C2SC(F)(F)C1(F)F (configuration not stated)
inactive: [1] 0.2% | [2] -1.7% | [3] 6.4% | [4] 7.8% | [5] -5% | [6] 17.1%

O=S(Cc1ccccc1)CC(O)CO (configuration not stated)
inactive: [1] -24.9% | [2] 5.95% | [3] 2.7% | [4] -41.2% | [5] 10.3% | [6] -0.85%

CCOc1ccc(N=Nc2ccc3oc(=O)c(/C(C)=N/NC(=O)CC(=O)Nc4cccc(OC)c4)cc3c2)cc1
inactive: [1] 44.5% | [2] 36% | [3] 25.2% | [4] -17.3% | [5] -5% | [6] 44.1%

CC(C)(C)OC(=O)Cc1ccc([N+](=O)[O-])cc1
inactive: [1] 2% | [2] -19.6% | [3] -10.7% | [4] -5.85% | [5] -3.05% | [6] -17.7%

COC(=O)c1ccc(C(=O)OC)cc1
inactive: [1] -12.2% | [2] -26.1% | [3] 15.9% | [4] 12.2% | [5] 8.95% | [6] 11.3%

CC(C)CNC(=O)Cn1c2c(c3ccccc31)CCCC2
inactive: [1] -4.5% | [2] -32.7% | [3] 1.4% | [4] 3.75% | [5] -14.8% | [6] -10.8%

CCCCCCCCCCCCOC1OC(COC(C)=O)C(OC(C)=O)C(OC(C)=O)C1OC(C)=O (configuration not stated) (tested in a mixture with another compound)
inactive: [1] -7.9% | [2] -15.4% | [3] -15.6% | [4] -22.2% | [5] -2.45% | [6] -14.4%

O=C1c2ccccc2C(=O)N1/N=[N+](\[O-])N1Cc2ccccc2C1
inactive: [1] 18.4% | [2] 27.9% | [3] 24.1% | [4] -18.2% | [5] 7.65% | [6] 28.2%

CNc1nc2c(s1)c1c(O)c3c(O)c(C)c4c(c32)C(=O)C(C)(O/C=C/C(OC)C(C)C(OC(C)=O)C(C)C(O)C(C)C(O)C(C)/C=C/C=C(/C)C(=O)N1)O4 (configuration not stated)
inactive: [1] 14.1% | [2] 13.8% | [3] 9.1% | [4] 9.7% | [5] 21.2% | [6] 20.5%

O=C1C=C2CCCCCCCCC(C1)C2 (configuration not stated)
inactive: [1] -1.85% | [2] -9.85% | [3] -5.45% | [4] -18.8% | [5] 12.4% | [6] 0.1%

OC(COc1c2ccccc2nc2ccccc12)CN1CCN(c2ccccc2)CC1 (configuration not stated)
inactive: [1] 21.9% | [2] -5.45% | [3] 6.5% | [4] 9% | [5] 0.9% | [6] 19.9%

c1ccc(B2OB(c3ccccc3CN3CCCC3)OB(c3ccccc3CN3CCCC3)O2)c(CN2CCCC2)c1
inactive: [1] 21% | [2] 4.15% | [3] 0.05% | [4] 17.1% | [5] 0.75% | [6] 15.4%

C[CH2][Sn]([CH2]C)([N](c1ccccn1)c1ccccn1)[N](c1ccccn1)c1ccccn1
inactive: [1] -1.75% | [2] -2.25% | [3] -26.2% | [4] 4.3% | [5] -0.6% | [6] -25.1%

CC#CC(C)(C)N(C)C
inactive: [1] -16.6% | [2] -8.45% | [3] -8.75% | [4] -21.4% | [5] 12.8% | [6] 14.1%

N#Cc1nc(NC(=O)c2ccccc2)sc1N
inactive: [1] -5.7% | [2] -29.9% | [3] -27.6% | [4] 11.2% | [5] 4.2% | [6] -10.2%

COc1ccccc1-c1cc(=O)c2c(C)cc(C)nc2[nH]1
inactive: [1] -15.8% | [2] -16.1% | [3] -0.6% | [4] -20.3% | [5] 6.25% | [6] 1.65%

C(=N\N(CCCCN(/N=C/c1ccccc1)c1ccccc1)c1ccccc1)/c1ccccc1
inactive: [1] 38.5% | [2] 11.2% | [3] 13.8% | [4] 21.8% | [5] -11.8% | [6] 23.9%

NC(=O)NCSCNC(N)=O
inactive: [1] -0.7% | [2] -0.2% | [3] -7.35% | [4] 8.15% | [5] -2.75% | [6] 4.5%

Clc1ccc(Nc2ncco2)cc1Cl
inactive: [1] 16.7% | [2] -15.2% | [3] 30.6% | [4] -0.8% | [5] 1.1% | [6] 16.8%

CSC1NN=C(CCC(=O)Nc2ccc(C)cc2)O1 (configuration not stated)
inactive: [1] -37.7% | [2] 5.25% | [3] 13% | [4] -21.1% | [5] -3.8% | [6] 12.9%

COc1cc2c(c([N+](=O)[O-])c1)NC(=O)CS2
inactive: [1] -81.2% | [2] -60.5% | [3] -17.2% | [4] -4.5% | [5] 0.95% | [6] -28.1%

O=C(c1ccccc1CO)N1CCCCC1
inactive: [1] 10.8% | [2] 2.2% | [3] -1.55% | [4] -69% | [5] -9.2% | [6] -20.4%

CC(C)CCC(C)C1CCC2C3CC/C(=N/Nc4ccc([N+](=O)[O-])cc4[N+](=O)[O-])C(C)(CCC(=O)O)C3CCC12C (configuration not stated)
inactive: [1] -45.8% | [2] -12.2% | [3] -24.9% | [4] -24.2% | [5] -0.1% | [6] -3.4%

OCCO
inactive: [1] -26.4% | [2] -24.1% | [3] -49.3% | [4] -31.6% | [5] -32% | [6] -30.6%

CC(=O)Nc1nc2ncc(CN(C(C)=O)c3ccc(C(=O)O)cc3)nc2c(=O)[nH]1
inactive: [1] -19.3% | [2] -8.6% | [3] -38.1% | [4] -8.65% | [5] -21.1% | [6] -10.2%
